In the library only some 1.6% were active in any assay of this set; here they are far more common.
KCNQ2 enhance: potentiators of rat KCNQ2 potassium channel; Potassium voltage-gated channel subfamily KQT member 2 (Rattus norvegicus), O88943; 310,000 compounds, 0.54% hits; AID 2239, 2010; CHO-K1 KCNQ2, FluxOR thallium flux fluorescence; hits give high values; B-score at 10 µM;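 active = fluorescence ratio B-score at least 3 SD of library B-scores, with initial fluorescence B-score within 3 of them, cut at about 5.3 in these data; same plate scores as AID 2156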;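 note: B-score of peak minus minimum over baseline fluorescence ratio after K+ and Tl+ stimulus; positive B-score means potentiation of KCNQ2 with more thallium influx and brighter signal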
Target sequence (O88943 whole entry, looked up): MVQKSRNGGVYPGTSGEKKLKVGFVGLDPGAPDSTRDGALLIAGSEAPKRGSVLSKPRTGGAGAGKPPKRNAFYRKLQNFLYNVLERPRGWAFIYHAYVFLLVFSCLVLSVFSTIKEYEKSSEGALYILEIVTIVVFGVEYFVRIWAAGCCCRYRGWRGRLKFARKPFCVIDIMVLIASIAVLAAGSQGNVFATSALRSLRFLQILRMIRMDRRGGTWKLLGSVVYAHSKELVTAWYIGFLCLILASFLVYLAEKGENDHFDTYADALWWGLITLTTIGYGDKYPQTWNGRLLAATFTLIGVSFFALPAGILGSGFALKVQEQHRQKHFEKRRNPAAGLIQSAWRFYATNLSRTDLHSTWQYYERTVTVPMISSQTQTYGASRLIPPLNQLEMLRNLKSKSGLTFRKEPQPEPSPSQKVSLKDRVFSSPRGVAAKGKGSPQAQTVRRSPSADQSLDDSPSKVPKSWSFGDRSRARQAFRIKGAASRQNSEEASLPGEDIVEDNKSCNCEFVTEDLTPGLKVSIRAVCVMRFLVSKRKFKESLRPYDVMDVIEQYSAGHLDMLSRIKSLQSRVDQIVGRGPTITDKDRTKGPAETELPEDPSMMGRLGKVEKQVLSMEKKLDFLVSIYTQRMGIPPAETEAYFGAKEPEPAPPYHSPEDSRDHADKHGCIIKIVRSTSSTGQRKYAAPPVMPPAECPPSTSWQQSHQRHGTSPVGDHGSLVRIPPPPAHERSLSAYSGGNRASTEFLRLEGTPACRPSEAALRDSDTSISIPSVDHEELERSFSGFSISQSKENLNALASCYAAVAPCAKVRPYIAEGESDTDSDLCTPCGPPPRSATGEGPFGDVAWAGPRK
KCNQ2 block: rat KCNQ2 potassium channel inhibitors, primary screen, cell-based, CHO-K1, FluxOR thallium flux, B-score; Potassium voltage-gated channel subfamily KQT member 2 (Rattus norvegicus), O88943; 20 min; hits give low values; B-score at 10 µM; 310,000 compounds, 1.1% hits; AID 2156, 2009;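 active = fluorescence ratio B-score at most minus 3 library SDs, with starting brightness B-score within 2 library SDs, cut at about -5.5 in these data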
Of the large screens only hits and unclear results are named; the others gave an inactive call.

COC(CN(C)C(=O)C1CCCN(S(=O)(=O)c2ccc3c(c2)oc(=O)n3C)C1)OC (centres undefined)	none
O=C(Nc1ccc(Br)c(C(F)(F)F)c1)c1ccc(C(F)(F)F)cc1	none (no result: KCNQ2 enhance)
N=c1sccn1CC(=O)Nc1ccc(SC(F)F)cc1	none (no result: KCNQ2 enhance)
CC(C(=O)NCc1ccc(Cl)cc1)n1cccc1C(=O)c1ccccc1 (centres undefined)	none
Cn1nc([N+](=O)[O-])c(C(C#N)c2ccccn2)c(Cl)c1=O (centres undefined)	KCNQ2 block -5.8
CCN1CCN(C(=O)c2ccc3nc(-c4ccccc4)c(-c4ccccc4)nc3c2)CC1	none
COc1ccc(CCNC(=O)c2cc(C(=O)c3cc(C)ccc3O)cn(CCc3ccc(OC)cc3)c2=O)cc1	KCNQ2 block -7.27
COCCn1c(-c2ccc(OC)cc2)cnc1N	none (no result: KCNQ2 enhance)
CCOc1ccc(N2CC(C(=O)Nc3ccccc3C(=O)N3CCOCC3)CC2=O)cc1 (centres undefined)	none (no result: KCNQ2 enhance)
COc1cc2ccccc2cc1C(=O)Nc1sc2c(c1C(N)=O)CCN(C(C)C)C2	KCNQ2 block -5.88
CC(=O)/C(=N\Nc1ccc(C)cc1)Sc1nncn1C	none
COc1ccccc1CNC(=O)Cn1cccc1C(=O)c1ccccc1C	none (no result: KCNQ2 enhance)
CN(c1ccc(OCC(=O)NCCc2ccccc2)cc1)S(=O)(=O)c1ccc(Cl)cc1	none (no result: KCNQ2 enhance)
NC(=O)C1=C[C@@H](c2ccc(Br)cc2)C[C@@H](OCc2ccc(CO)cc2)O1	none (no result: KCNQ2 enhance)
CCc1ccc(-c2nc(CS(=O)CC(=O)NC3CCCCCC3)c(C)o2)cc1 (centres undefined)	none
c1ccc2c(c1)ncn2-c1ncnc2sc3c(c12)CCCC3	none
COc1ccccc1CNn1c(-c2cccc(C)c2)nc2ccccc2c1=O	KCNQ2 block -7.58
Cc1cccc(NC(=S)NNC(=O)c2cc3c(s2)CCC(C)C3)c1C (centres undefined)	KCNQ2 enhance 8.5
Cc1ccc(C)c(N2CCN(S(=O)(=O)c3c(C)[nH]c(C)c3C(=O)N3CCCCC3)CC2)c1	KCNQ2 block -6.7
CC(=O)NC(Cc1cccc(C)c1)C(=O)NC1CCN(C(=O)c2ccc([N+](=O)[O-])cc2)CC1 (centres undefined)	none
Cc1ccc(-n2nc3c(c2NC(=O)C(C)C)CS(=O)(=O)C3)c(C)c1	none (no result: KCNQ2 enhance)
CN1c2ccccc2-c2nc3ccccc3n2C1c1cccs1 (centres undefined)	none
COc1ccc(N(C(=O)c2snc(C(N)=O)c2N)C(CC(C)C)C(=O)NCC2CCCO2)cc1 (centres undefined)	none
CS(=O)(=O)N(CC(=O)N1CCN(Cc2ccccc2)CC1)c1ccccc1Br	none (no result: KCNQ2 enhance)
CC(C)(C)NS(=O)(=O)c1ccc(NC(=S)NC(=O)C2CC2)cc1	none (no result: KCNQ2 enhance)
CC(=O)Nc1ccc(NC(=O)C(=O)NCC(c2ccco2)N2CCc3ccccc3C2)cc1 (centres undefined)	none (no result: KCNQ2 enhance)
COCCNC(=O)/C(C#N)=C/c1ccc(O)cc1	none
O=C(NC(=S)N1CCCC1)c1cccc([N+](=O)[O-])c1	none
COc1cc(Cl)c(C)cc1NC(=S)NN	none
Cc1ccc(NC(=O)C2CCN(S(C)(=O)=O)CC2)c(C)c1	none (no result: KCNQ2 enhance)
Nc1c2c(nc3ccccc13)N(C1CCCCC1)CC2	none
S=C(c1ccc(N2CCCC2)c(Br)c1)N1CCCCC1	none
COc1ccc2c(CC(=O)NC3CCCc4ccccc43)coc2c1 (centres undefined)	none (no result: KCNQ2 enhance)
CCc1ccc(OCC(=O)Nc2ccc(S(=O)(=O)Nc3ccccn3)cc2)cc1	none (no result: KCNQ2 enhance)
CC(C)(C)C1CCC(=NNc2nc3ccccc3[nH]2)CC1 (centres undefined)	KCNQ2 block -5.76
CCOC(=O)c1c(C)n(C)c2ccc(OCC(O)CNC(CC)CO)cc12 (centres undefined)	none
CN(C)C(=O)C(=O)c1cccn1-c1cccc(Cl)c1C#N	none (no result: KCNQ2 enhance)
O=c1c2cnn(-c3ccccc3)c2nc(-c2cccs2)n1-c1ccc(Cl)cc1	none (no result: KCNQ2 enhance)
Cc1nnc(Sc2cc(NCCO)c([N+](=O)[O-])c3nonc23)s1	KCNQ2 block -7.52
O=C(CC(C(=O)O)c1cccc(Br)c1)c1ccc(Cl)cc1 (centres undefined)	none (no result: KCNQ2 enhance)
COc1ccccc1CNC(=O)COC(=O)c1nc(Cl)ccc1Cl	none
CCn1c(=S)sc2c(=O)n(CC(=O)Nc3ccccc3C(F)(F)F)c(C)nc21	none
O=C(CSc1nnc(SCc2ccc(Cl)cc2)s1)N/N=C/c1ccc(Cl)cc1Cl	none (no result: KCNQ2 enhance)
CCOC(=O)C1CCCN(C2=C(NS(=O)(=O)c3ccc(Br)cc3)C(=O)c3ccccc3C2=O)C1 (centres undefined)	KCNQ2 block -6.7
Cc1ccc(C)n1-c1sc2c(c1C#N)CCC(C)C2 (centres undefined)	KCNQ2 block -7.8
COC(=O)C(CC(=O)c1ccc(Cl)cc1)c1ccc(C(C)C)cc1 (centres undefined)	KCNQ2 block -5.9
